Results on 15 compounds are retold here after PubChem BioAssay (NCATS).

Records with an inconclusive call do not appear. Entries that show only a call come without a potency. The source made the active and inactive calls. The call rests on the fitted dose curve; in most records, active means well fitted inhibition curve with a large enough effect; inconclusive means small, poorly fitted or top-dose-only effect; inactive means no such curve, though single readings can be large or run the other way.

In the assay the target is Cytochrome P450 3A7 (Homo sapiens) (UniProt P24462). The assay is described as follows: Cytochrome P450 family 3 subfamily A member 7 (CYP3A7) small molecule antagonists: luciferase biochemical qHTS assay (AID 1963596). Further: nearly all actives have a fitted effect of over 40% in size. The following applies: P450-Glo CYP3A7 enzyme luminescence, 1 h; series mostly up to 57.4 µM. An outline of the steps: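 Luminescence from luciferin released by CYP3A7 from a proluciferin substrate, read 20 min after detection reagent. Compound and enzyme-substrate mix sat 10 min before NADPH regeneration solution; reaction ran 1 h at room temperature.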
Cytochrome P450 3A7 (Homo sapiens), sequence (P24462 whole entry, looked up): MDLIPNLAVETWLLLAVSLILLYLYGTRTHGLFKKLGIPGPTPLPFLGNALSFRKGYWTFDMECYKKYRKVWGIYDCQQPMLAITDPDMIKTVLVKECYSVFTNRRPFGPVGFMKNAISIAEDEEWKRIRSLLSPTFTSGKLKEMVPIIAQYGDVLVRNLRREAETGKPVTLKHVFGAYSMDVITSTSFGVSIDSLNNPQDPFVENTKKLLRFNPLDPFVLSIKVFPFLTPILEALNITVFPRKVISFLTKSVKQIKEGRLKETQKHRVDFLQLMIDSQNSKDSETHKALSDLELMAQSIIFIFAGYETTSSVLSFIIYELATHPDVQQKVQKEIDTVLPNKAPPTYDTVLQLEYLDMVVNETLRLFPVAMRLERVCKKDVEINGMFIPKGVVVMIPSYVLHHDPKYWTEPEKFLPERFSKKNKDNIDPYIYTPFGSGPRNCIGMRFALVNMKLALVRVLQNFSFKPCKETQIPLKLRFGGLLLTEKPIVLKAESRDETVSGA
(In general: In qHTS, concentration-response curves come from the screen itself.)
Regarding `Cc1ccc(C2=Nc3ccccc3N(CC(=O)Nc3ccccc3F)C(=O)C2)cc1C`, the Potency result was “inactive”.
The entry for `CC(C)NC(=O)c1ccc(C#Cc2ccncc2)cn1` is “inactive”; for `C[C@@H]1CN(Cc2ccccc2)C[C@H]1c1nc2c(cnn2C2CCOCC2)c(=O)[nH]1` it is “inactive”; for `CCCN(CCN1CCN(c2ccccc2OC)CC1)C1CCc2ncsc2C1` (stereo not given) it is “inactive”.
The entry for `Cc1cc(OCCCS(C)(=O)=O)cc(C)c1-c1cccc(COc2ccc3c(c2)OCC3CC(=O)O)c1` (stereo not given) is “inactive”; for `Nc1ncnc2c1ncn2[C@H]1O[C@@H](C(=O)N2CCN(CC(=O)Nc3cccc4c3CNC4=O)CC2)[C@H](O)[C@@H]1O` it is “inactive”.
The entry for `N=C(N)n1cccn1` is “inactive”; for `CC(C)Nc1nc(Nc2ccccc2)nc(-c2ccccc2)n1` it is “inactive”.
For `NC(=O)c1cccc2cn(-c3ccc(C4CCCNC4)cc3)nc12` (stereo not given), the Potency entry was “inactive”.
Consider `Cc1ccccc1NC(=O)Nc1ccc(CN2C(=O)N([C@@H](CC(C)C)C(=O)N[C@@H](CC(=O)O)c3ccccc3)C(=O)C2(C)C)cc1`, for which the Potency entry is “inactive”.
The entry for `C=CC1=C(C(=O)O)N2C(=O)[C@@H](NC(=O)/C(=N\O)c3csc(N)n3)[C@H]2SC1` (stereo in doubt) is “inactive”.
The entry for `Nc1c(CC(=O)O)cccc1C(=O)c1ccccc1` is “inactive”; for `Cc1ccc(-c2nnc(Nc3ccccc3)c3ccccc23)cc1S(=O)(=O)NCc1nc2ccccc2[nH]1` it is “inactive”.
For the compound `Cc1ccc(S(=O)(=O)Nc2nc3n(n2)C(c2ccc(Cl)cc2)C=C(c2ccccc2)N3)cc1` (stereo not given), the Potency entry was “inactive”.
The entry for `COc1cc(C(=O)NC(=S)Nc2cccc(NC(=O)c3ccccc3)c2)cc(OC)c1OC` is “inactive”.
